# High-throughput results deposited in PubChem BioAssay by National Center for Advancing Translational Sciences (NCATS).
# Compounds with a hit are over-represented: about 11% of the library has one in this group of screens.
# HPGD inh: blocks human HPGD enzyme activity. purified HPGD, NADH fluorescence kinetic, PGE2 substrate. Potency, µM, inactives show top-dose activity change, negative = inhibition, actives largely listed as inhibitors. hit rate 4.3% among 150,000. AID 894; further: potency means the concentration at half of the fitted maximal effect
#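 20 nM HPGD preincubated 15 min at room temperature with compound in 50 mM Tris-HCl pH 8, 0.01% Tween 20. Started with 1 mM NAD+ and 30 uM prostaglandin E2; NADH fluorescence (360/450 nm) read 5 times over 30-s intervals, last minus first.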
# IMPase cell inh: cell-permeable inhibitors of inositol monophosphatase (IMPase); P97697; CHO-M1 cells, IP1 accumulation, HTRF TR-FRET ratio; inhibition (IP1 accumulation), % at 46.1 µM; 120,000 tested, under 10 active; active means well fitted curve in the direction sought with a large enough effect in the signal ratio, not every such curve was filed as active; inconclusive means small, poorly fitted or top-dose-only effect, or a change in a side signal; inactive means no such curve, though single readings can be large or run the other way; the % refers to the signal ratio;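 further: cells stimulated with carbachol in lithium chloride buffer; plate controls were DMSO basal wells for no effect and reference inhibitor wells for full effect; higher means more IMPase inhibition seen as more IP1 and lower FRET ratio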
#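 The IP-One HTRF competitive assay in carbachol-stimulated CHO-M1 cells quantifies cellular IP1. Compounds spanned up to 46 uM final, and activity is expressed as AC50 from concentration-response fits of the ratio and donor data.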
# PNC inhibitor: perinucleolar compartment assembly inhibition; activity change (PNC), negative = inhibition, % at 10 µM; PC3M PTB-GFP, PNC prevalence imaging, 16 h; hits give low values; hit rate 3.1% among 140,000; AID 2417;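 active means readout at or below -70, meaning at least 70% loss of cells showing the perinucleolar compartment, a nuclear body marking cancer cells; inconclusive means readout between -30 and a set limit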;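 further: plate controls were DMSO wells for no effect and camptothecin positive control wells for full effect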
#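 Compounds are pinned in duplicate onto adhered PC3M cells stably expressing GFP-tagged PTB and incubated 16 h at 37 C. Cells are then fixed, nuclei stained with Hoechst, and PNC-positive cells counted.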
# IMPase Li inh: membrane-permeable IMPase blocker, potentiated with lithium; AID 1457; CHO-M1 cells, IP1 TR-FRET (IP-One), carbachol + lithium; Potency, µM (doses to about 59.4 µM), without a hit: at the highest dose activity, negative = IMPase inhibition, usual class: inhibitors; hit rate 0.35% among 210,000; active means well fitted inhibition curve with a large enough effect; inconclusive means small, poorly fitted or top-dose-only effect; inactive means no such curve, though single readings can be large or run the other way;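 further: IP1 builds up when IMPase is blocked and the TR-FRET signal falls; potency means the concentration at half of the fitted maximal effect; plate controls were basal vehicle for no effect and high inhibitor control for full effect; nearly all actives have a fitted effect of over 50% in size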
#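 Lithium-sensitised IP1 accumulation assay; M1-expressing CHO cells treated 30 min at 37C with compound. Competitive antibody detection by time-resolved FRET followed a 10 min room-temperature lysis step.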
# ALDH1A1 block: inhibitors of human aldehyde dehydrogenase 1A1 | P00352 | Purified ALDH1A1, NADH fluorescence, propionaldehyde substrate | Potency, µM (doses to about 75.3 µM), for inactives: top-dose activity, negative = inhibition, most hits filed as inhibitors | hit rate 7.3% among 220,000 | AID 1030;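 further: potency means the concentration at half of the fitted maximal effect; plate controls were no enzyme wells and a reference inhibitor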
# Target sequence (P00352 whole entry, looked up): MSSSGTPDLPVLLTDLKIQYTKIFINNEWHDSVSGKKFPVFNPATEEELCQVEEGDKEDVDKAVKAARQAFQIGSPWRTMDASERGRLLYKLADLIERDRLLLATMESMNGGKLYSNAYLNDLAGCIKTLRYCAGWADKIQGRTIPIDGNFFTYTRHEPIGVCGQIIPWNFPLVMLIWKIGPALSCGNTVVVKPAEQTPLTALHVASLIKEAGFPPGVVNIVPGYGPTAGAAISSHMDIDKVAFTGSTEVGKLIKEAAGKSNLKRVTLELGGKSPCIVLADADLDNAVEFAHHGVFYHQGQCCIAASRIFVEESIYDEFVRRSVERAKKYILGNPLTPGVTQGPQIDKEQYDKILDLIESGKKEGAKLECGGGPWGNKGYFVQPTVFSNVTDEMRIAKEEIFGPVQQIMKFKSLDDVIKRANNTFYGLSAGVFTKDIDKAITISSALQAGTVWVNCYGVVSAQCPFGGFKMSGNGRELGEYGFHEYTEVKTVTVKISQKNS
# * marks the source's active call; other numbers are inactive results; ? = inconclusive; nt = no result shown; [ ] = dose if it differs, or a comment. Unless noted, the call rests on the fitted dose curve; in most records, active means well fitted inhibition curve with a large enough effect (not every such curve was filed as active); inconclusive means small, poorly fitted or top-dose-only effect, or another doubt; inactive means no such curve, though single readings can be large or run the other way. Unless noted, on the % scale 0 is the no-effect control and ±100 the full control effect.
SMILES,HPGD inh,IMPase cell inh,PNC inhibitor,IMPase Li inh,ALDH1A1 block
Cn1cc(C(=O)N/N=C/C(Br)=C/c2ccccc2)ccc1=O,28µM*,nt,8,18%,?
CCOc1ccccc1NC(=O)CSc1nnnn1Cc1ccccc1,-12%,-4,-82*,27%[38.3 µM],1%
Cc1ccc(Nc2cc(C)nc3nc(C)nn23)c(C)c1,-18%,nt,1,-5%,0%
CCOC(=O)N1CCN(C(=O)c2ccc(N3C(=O)CCC3=O)cc2)CC1,-2%,-7,-89*,17%[38.3 µM],21%
CCOc1ccc(Br)cc1S(=O)(=O)Nc1ccc(Cl)c(S(=O)(=O)N(CC)c2ccccc2)c1,-6%,nt,0,2%,13%
O=S(=O)(c1ccc2c(c1)nc(COc1ccc(Cl)cc1)n2CC1CCCO1)N1CCOCC1 (configuration not stated),-7%,-1,?,13%[38.3 µM],7%
CCN(CCCNC(=O)Cn1ncc2c(=O)oc3ccccc3c21)c1cccc(C)c1,-19%,-1,-4,?,-15%
O=C(COC(=O)c1cccs1)NCc1ccco1,-12%,1,-6,8%[38.3 µM],1%
COc1ccc(S(=O)(=O)N[C@@H](Cc2ccccc2)C(=O)N2CC[C@@]3(O)CCCC[C@H]3C2)cc1,0%,4,-88*,-1%[38.3 µM],-15%
CCOc1ccc(CN(C)CCc2ccccn2)cc1,nt,nt,nt,10%,?
O=C1C[C@@H](O)[C@@H](O)[C@@H]2[C@H]3C(=O)N(c4ccc(F)cc4F)C(=O)[C@@H]3CC[C@H]12,nt,nt,nt,nt,-3%[13.5 µM]
O=[N+]([O-])c1cccc(Cl)c1,-7%,nt,nt,7%,25µM*
COC(=O)c1cc(CNC(=O)c2cccc(Cl)c2Cl)ccc1OC,?,nt,-3,3%,11%
Nc1nc(-c2cc(-c3cccc4ccccc34)nc(N)n2)cc(-c2cccc3ccccc23)n1,-5%,nt,nt,-2%,-8%[13.5 µM]
N#Cc1c(NC(=O)C2CC(Cl)=CCC2C(=O)O)sc2c1CCCC2 (configuration not stated),nt,nt,nt,0%,18µM*
Cc1cccc(CNc2ncncc2-c2ccccc2CN(C)C)c1,nt,nt,nt,16%,9%
COC(=O)c1c(NC(=O)CCNCc2ccco2)sc2c1CCC2,nt,nt,nt,nt,24µM*
C=CCn1c(NC(=O)c2ccc(Br)o2)c(S(=O)(=O)c2ccccc2)c2nc3ccccc3nc21,?,-19,-16,10µM*,?
O=C(NCCc1nnc2ccc(NCc3cccnc3)nn12)c1ccccc1F,nt,nt,nt,1%,3%
CC(C)c1nnc(NC(=O)CS(=O)(=O)Cc2ccccc2)s1,nt,nt,nt,-11%,7.9µM*
O=C(CCC1CCCCC1)N1CCN(Cc2ccc3c(c2)OCO3)CC1,-6%,6,?,15%,?
CN(C)c1ncc2nc(CCc3ccccc3)c(=O)n(Cc3cccs3)c2n1,nt,nt,nt,9%,?
CCn1cc(C(=O)O)c(=O)c2cc(F)c(N3CCNC(C)C3)c(F)c21 (configuration not stated),?,nt,nt,11%,?
CCCCC/C=C\C/C=C\CCCCCCCC(=O)NCCc1ccc(O)c(O)c1,-2%,nt,nt,7%,-14%
Cn1cc(SCC(=O)Nc2nc3ccccc3s2)c2ccccc21,-10%,10,-89*,14%,-15%
SMILES,HPGD inh,IMPase cell inh,PNC inhibitor,IMPase Li inh,ALDH1A1 block
O=C(COC(=O)c1ccc([N+](=O)[O-])s1)Nc1ncc(C(F)(F)F)cc1Cl,-27%,0,?,-2%,18µM*
O=C(CNc1ccccc1)c1ccc([N+](=O)[O-])cc1,?,14,?,24%,3.5µM*
COC(=O)c1sc(N2C(=O)C(=O)/C(=C(/O)c3ccccc3)C2c2ccco2)nc1C (configuration not stated),25µM*,nt,-84*,-18%,-2%
CCc1c(C)nc2ncnn2c1N1CCCC(C(=O)Nc2ccc(NC(C)=O)cc2)C1 (configuration not stated),?,-18,6,-21%[38.3 µM],13µM*
Cc1ccccc1N1C(=O)c2cc(S(N)(=O)=O)c(Cl)cc2N[C@H]1C,-27%,-4[20.6 µM],nt,5%,?
O=C(NCc1ccccc1)c1ccc2c(=O)n(CCCN3CCCC3=O)c(=S)[nH]c2c1,-11%,-7,-13,-9%[38.3 µM],4.5µM*
COc1ccc(C(=O)NC=C2C(=O)OC(C)(C)OC2=O)cc1,nt,nt,nt,-5%,13µM*
O=C(COS(=O)c1ccccc1)Nc1cc(Cl)ccc1N1CCOCC1 (configuration not stated),nt,nt,nt,4%,1.3µM*
O=C(c1ccc(Cl)cc1)[C@@H]1[C@@H]2C(=O)N(c3ccc(Cl)cc3)C(=O)[C@@H]2C2c3ccccc3C=NN21 (some centres not stated),-11%,nt,-24,1%,?
